# Test results as given in PubChem BioAssay AID504332 (National Center for Advancing Translational Sciences (NCATS), 2011).
# The whole screen tested about 350,000 compounds, of which about 31,000 (8.9%) were called active. Roughly 15% stayed inconclusive and do not appear here. This is one part of a sample in which actives are shown more often than they occur. Calls come from the whole dose curve; as a rule, active = well fitted inhibition curve with a large enough effect; inconclusive = small, poorly fitted or top-dose-only effect; inactive = no such curve, though single readings can be large or run the other way.
# Target: Histone-lysine N-methyltransferase EHMT2 (Homo sapiens) (UniProt Q96KQ7)
# Assay: qHTS Assay for Inhibitors of Histone Lysine Methyltransferase G9a; note: nearly all actives have a fitted effect of over 75% in size
# Conditions: G9a H3K9 monomethylation, AlphaScreen, 2 h; series mostly up to 59 µM; activity, negative = inhibition: at the top concentration
# Procedure, shortened: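 Readings reflect AlphaScreen signal from monomethyl-H3K9 antibody detection. HMT at 20 nM; substrate b-H3K9 500 nM; cofactor SAM 20 uM; 2 h RT reaction; compounds tested as titrations in qHTS with 15 min preincubation.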
# % is set by controls: 0 for no effect and ±100 for the full control effect; potency is the fitted concentration of half-maximal effect.
# Chain of Histone-lysine N-methyltransferase EHMT2 (Homo sapiens) (Q96KQ7 913-1193 limits assumed): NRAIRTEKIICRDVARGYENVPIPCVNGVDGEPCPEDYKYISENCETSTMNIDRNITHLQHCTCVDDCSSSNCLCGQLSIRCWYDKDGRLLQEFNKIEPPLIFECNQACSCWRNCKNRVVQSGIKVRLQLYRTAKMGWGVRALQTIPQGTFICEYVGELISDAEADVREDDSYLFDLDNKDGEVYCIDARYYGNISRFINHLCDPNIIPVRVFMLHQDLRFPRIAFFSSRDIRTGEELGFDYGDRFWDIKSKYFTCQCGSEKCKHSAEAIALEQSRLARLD
Structure (SMILES),"activity, negative = inhibition",Potency
Cc1ccc(NS(=O)(=O)c2ccc3c(c2)CC(=O)N3)cc1Cl,-0.894% [at 12.7 µM] (inactive),–
Cc1ccc(N2C(=O)c3ccccc3C2(O)c2ncc[nH]2)cc1 (stereo unspecified),–,7.08 µM (active)
O=C1C=C(c2ccnc3cc(Cl)ccc23)C[C@@H](c2ccc3c(c2)OCO3)C1,-18.7% [at 0.501 µM] (inactive),–
COc1cccc(-c2n[nH]c3c2C(c2cccc(O)c2)N(C)C3=O)c1 (stereo unspecified),-9.01% (inactive),–
Cc1ccc2cc(C#N)c(SCC(=O)NCC3CCCO3)nc2c1C (stereo unspecified),-4.15% [at 102 µM] (inactive),–
CCOc1ccc(N2C(=O)CC(N(CCc3ccc(OC)c(OC)c3)C(=S)Nc3ccccc3)C2=O)cc1 (stereo unspecified),1.28% (inactive),–
CCn1c(SCC(=O)Nc2sc(C)c(C)c2C#N)nnc1C1CC1,9.74% (inactive),–
CCCC(=O)N=c1sc2cccc(F)c2n1C,–,44.7 µM (active)
CC(C)(C)C(=O)c1cnc(Nc2ccccc2)s1,-11.7% (inactive),–
O=C(CN1CCOCC1)Nc1cc(Cl)ccc1Cl,53.9% (inactive),–
CCOC(=O)C1CCC(CN(Cc2ccc(OC)cc2)S(=O)(=O)c2ccc(F)c(C(=O)Nc3cc(C)ccc3C)c2)CC1 (stereo unspecified),1.59% (inactive),–
CCc1ccc(CNCc2c(C(=O)O)n(Cc3ccc(F)cc3Cl)c3cc(OC)ccc23)cc1,-2.34% (inactive),–
CCOc1ncccc1C(=O)Nc1ccc(S(=O)(=O)Nc2nc(C)cc(C)n2)cc1,108% [at 12.7 µM] (inactive),–
O=C(c1cccs1)N1CCN(C(=O)N2CCOCC2)CC1,24.4% (inactive),–
Cc1ccc(NC(=S)Nc2ncccc2C)c(C)c1,–,31.6 µM (active)
COCc1nnc(NC(=O)CS(=O)(=O)Cc2ccccc2)s1,-27% [at 12.7 µM] (inactive),–
COc1ccc(-c2[nH]ncc2CN(Cc2nccn2C)C(C)C)cc1F,-38.6% [at 102 µM] (inactive),–
Cc1oc2ccc(O)c(CN3CCCCC3)c2c1C(=O)Nc1cccc(C(F)(F)F)c1,-4.04% (inactive),–
CCC(=O)N1CCN(c2ccccc2NC(=O)COc2cccc(C)c2C)CC1,14.4% [at 102 µM] (inactive),–
CCn1c(SCC(=O)NC2CC2)nnc1-c1ccncc1,14.2% [at 102 µM] (inactive),–
CCOc1cc(CNC(=O)c2sc3ncnc(N(C)C4CCCCC4)c3c2C)ccc1OC,-2.1% (inactive),–
NC(=O)c1ccsc1NC(=O)COC(=O)COc1ccc(C=O)cc1,-1.54% [at 12.7 µM] (inactive),–
CCN(CC(=O)Nc1ccc(OC)cc1)C(=O)c1ccc(=O)n(Cc2ccccc2)n1,25% (inactive),–

Structure (SMILES),"activity, negative = inhibition",Potency
COc1ccc(CCN2C(=O)c3oc4cc(C)cc(C)c4c(=O)c3C2c2ccccc2F)cc1OC (stereo unspecified),5.08% (inactive),–
Cc1cccc(C)c1Nc1c(-c2ccccc2O)nc2ncccn12,-7.84% [at 12.7 µM] (inactive),–
COc1ccc(-c2nc3ccc(C(=O)NCc4ccc(C)cc4)cc3nc2-c2ccc(OC)cc2)cc1,23.6% (inactive),–
Brc1ccc(-c2csc(N/N=C/c3cccnc3)n2)cc1,–,14.1 µM (active)
CC(CNC(=O)c1nnc(Cc2cccc(F)c2)o1)c1ccccc1 (stereo unspecified),-21.9% (inactive),–
N/C(=N\OS(=O)(=O)c1cccc([N+](=O)[O-])c1)c1ccncc1,–,10 µM (active)
Cc1nnc(NCc2ccccc2)c2c1nnn2Cc1ccc(F)cc1,1.55% (inactive),–
COc1cc(OC)c(NC(=O)C2CCCN2C(=O)OCc2ccccc2)cc1Cl (stereo unspecified),16.8% [at 102 µM] (inactive),–
CN(Cc1ccc(F)cc1)C(=O)COc1ccc2ccccc2c1,21.6% [at 102 µM] (inactive),–
COC(=O)c1c(NC(=O)COc2ccc(Cl)cc2Cl)sc2c1CC(C)(C)NC2(C)C,–,31.6 µM (active)
Cc1ccccc1N1CCN(C2CCCN(C(=O)c3cn4c(C)cccc4n3)C2)CC1 (stereo unspecified),9.34% [at 0.501 µM] (inactive),–
Cc1ccc(-n2c(SCC(=O)N/N=C/C=C/c3ccccc3[N+](=O)[O-])nc3ccccc3c2=O)cc1,-9.25% (inactive),–
O=C(Nc1nnc(-c2ccccc2)o1)c1cc(-c2cccs2)nc2ccccc12,–,39.8 µM (active)
CC(C)(C)c1ccc(C(=O)Nc2ccc3c(c2)CCCN3C(=O)c2cccs2)cc1,-0.495% (inactive),–
CCCn1c(N)c(C(=O)CSc2nnc3n2CCCCC3)c(=O)[nH]c1=O,-11.9% (inactive),–
CNc1nnc(-c2ccco2)s1,6.5% [at 102 µM] (inactive),–
Cc1cccc(OCC(=O)N(Cc2ccc(C(C)C)cc2)Cc2ccco2)c1C,92.4% (inactive),–
CNC(=S)NNC(=O)c1sccc1OCc1ccccc1,–,50.1 µM (active)
O=C(C1CCN(C2CCN(Cc3cccc4c3OCO4)CC2)CC1)N1CCOCC1,7.97% [at 102 µM] (inactive),–
CCOC(=O)c1ccc(NC(=O)Cn2cc(S(=O)(=O)Cc3ccccc3F)c3ccccc32)cc1,-3.92% (inactive),–
CCOC(=O)CSC1=C(C#N)C(c2ccco2)C(C(=O)OCc2ccccc2)=C(C)N1 (stereo unspecified),-12% (inactive),–
Cc1cc(C)cc(NC(=O)COc2coc(CN3CCN(c4ccccc4)CC3)cc2=O)c1,-10.4% [at 102 µM] (inactive),–
Cc1cccc(NC(=S)NCc2ccc3[nH]c4c(c3c2)CCCC4)c1,–,39.8 µM (active)
